Bioassay records as filed in PubChem.
Compounds with a hit are over-represented: about 10% of the library has one in this group of screens.
ALDH1A1 block = ALDH1A1 (human) enzyme inhibition. Purified ALDH1A1, NADH fluorescence, propionaldehyde substrate. actives 7.3% (n = 220,000). Potency, µM (series often up to 75.3 µM), for inactives: at the highest dose activity, negative = inhibition, actives largely listed as inhibitors. P00352. AID 1030;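 further: potency means the concentration at half of the fitted maximal effect; plate controls were no enzyme wells and a reference inhibitor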
HPGD inh = HPGD (human) dehydrogenase inhibition; P15428; purified HPGD, NADH fluorescence kinetic, PGE2 substrate; Potency, µM, without a hit: at the top dose activity change, negative = inhibition, actives largely listed as inhibitors; actives 4.3% (n = 150,000); further: potency means the concentration at half of the fitted maximal effect
Target sequence (P15428 whole entry, looked up): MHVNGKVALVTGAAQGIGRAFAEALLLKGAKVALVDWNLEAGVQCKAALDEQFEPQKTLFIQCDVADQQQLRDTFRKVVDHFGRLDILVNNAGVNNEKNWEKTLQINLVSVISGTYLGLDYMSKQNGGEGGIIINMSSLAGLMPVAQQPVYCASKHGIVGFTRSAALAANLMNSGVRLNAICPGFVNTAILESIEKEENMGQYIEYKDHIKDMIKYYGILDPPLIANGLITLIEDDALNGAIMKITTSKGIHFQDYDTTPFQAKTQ
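20 nM HPGD preincubated 15 min at room temperature with compound in 50 mM Tris-HCl pH 8, 0.01% Tween 20. Started with 1 mM NAD+ and 30 uM prostaglandin E2; NADH fluorescence (360/450 nm) read 5 times over 30-s intervals, last minus first.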
PNC inhibitor = inhibitors of perinucleolar compartment assembly | PC3M PTB-GFP, PNC prevalence imaging, 16 h; active compounds read low | activity change (PNC), negative = inhibition, % at 10 µM | actives 3.1% (n = 140,000);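 active means readout at or below -70, meaning at least 70% loss of cells showing the perinucleolar compartment, a nuclear body marking cancer cells; inconclusive means readout between -30 and a set limit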;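 further: plate controls were DMSO wells for no effect and camptothecin positive control wells for full effect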
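Read-out is percentage of cells bearing a perinucleolar compartment, from automated 20x imaging of fixed, Hoechst-stained PC3M PTB-GFP cells. Cells were seeded 4 h, then exposed 16 h to compound (23 nl of library stock) in duplicate plates.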
12-hLO inh = 12-hLO (ALOX12) enzyme inhibition. P18054. purified 12-hLO, xylenol orange hydroperoxide absorbance. Potency, µM (top dose mostly 57.1 µM), inactives show top-dose activity change, negative = inhibition, hits mostly inhibitors. actives 0.12% (n = 150,000); active means well fitted inhibition curve with a large enough effect; inconclusive means small, poorly fitted or top-dose-only effect; further: potency means the concentration at half of the fitted maximal effect; nearly all actives have a fitted effect of over 55% in size
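Xylenol orange chromogenic assay: hydroperoxide from 12hLO oxidises Fe(II), giving red-shifted Fe(III)-XO absorbance. Conditions: 150 nM enzyme, 40 uM arachidonic acid, 25 mM Hepes pH 7.0, 0.01% Triton X-100, 30 min, room temperature.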
LMNA splice mod = modulators of lamin A splicing; actives 0.01% (n = 200,000); Potency, µM (titrated, usually from 46.1 µM), inactives show at the highest dose ratio change, negative = inhibition, actives largely listed as inhibitors; HeLa LMNA splicing GFP/RFP minigene ratio, 48 h; active means well fitted inhibition curve with a large enough effect in the signal ratio, with a control signal flat, not every such curve was filed as active; inconclusive means small, poorly fitted or top-dose-only effect, or effect the other way, or a change in a side signal; the % refers to the signal ratio; further: potency means the concentration at half of the fitted maximal effect
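S3 HeLa cells stably expressing lamin A-EGFP splicing minigene plus DsRed2, 600 cells/well, 48 h compound exposure at 37C. Laser-scanning cytometry; analysed as GFP (500-530 nm)/RFP (575-640 nm) total intensity ratio; 0.5% DMSO vehicle.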
* marks the source's active call; other numbers are inactive results; [ ] = another dose, or the depositor's remark. Unless noted, the call rests on the fitted dose curve; in most records, active means well fitted inhibition curve with a large enough effect (not every such curve was filed as active); inconclusive means small, poorly fitted or top-dose-only effect, or another doubt; inactive means no such curve, though single readings can be large or run the other way. Unless noted, on the % scale 0 is the no-effect control and ±100 the full control effect.

How did COc1ccc(C)cc1NC(=O)CCn1nc(C)cc1C do in these assays?
LMNA splice mod: 19%[46 µM]

Results for CCCN1C(=O)/C(=C/c2ccc(OCC(=O)OCC)cc2)NC1=S ?
ALDH1A1 block: 1µM*

Results for COc1ccc(CNC(=O)c2cccs2)cc1 ?
ALDH1A1 block: inconclusive; HPGD inh: 14µM*; PNC inhibitor: -100*; 12-hLO inh: -9%; LMNA splice mod: 1%

Results for CCC1(C)N([O-])C(C)=C(c2ccccc2)[N+]1=O (configuration not stated) ?
ALDH1A1 block: 6%; HPGD inh: 1%; PNC inhibitor: -88*; 12-hLO inh: 2%; LMNA splice mod: -1%

What do the screens show for `CC(=O)[C@]1(O)CC[C@@H]2[C@H]3C[C@@H](C)C4=CC(=O)CC[C@@]4(C)[C@H]3[C@@H](O)C[C@]21C`?
12-hLO inh: -2%[11.4 µM]

Results for Cc1cnc(C(=O)OCC(=O)NC2CCCCCC2)cn1 ?
ALDH1A1 block: -2%; LMNA splice mod: 7%[46 µM]

How did COc1ccc(C(=O)c2cc([N+](=O)[O-])ccc2N2CCN(C)CC2)cc1 do in these assays?
ALDH1A1 block: 5µM*; LMNA splice mod: -8%[46 µM]

Results for COc1ccc(/C=C2\CN(Cc3ccccc3)C/C(=C\c3ccc(OC)cc3)C2=O)cc1 ?
ALDH1A1 block: 16µM*; HPGD inh: -14%; PNC inhibitor: 45; 12-hLO inh: -22%; LMNA splice mod: inconclusive

What do the screens show for `CC(C)CCN1C(=O)CC(NNC(=O)c2ccc(S(=O)(=O)N3CCCC3)cc2)C1=O` (configuration not stated)?
ALDH1A1 block: 13µM*

How did C[C@H](N)C(=O)OC(C)(C)Cc1ccc(Cl)cc1 do in these assays?
12-hLO inh: -4%

What do the screens show for `Cc1ccnc(SCc2cc(=O)c(OC(=O)c3ccco3)co2)n1`?
ALDH1A1 block: 6%; HPGD inh: -5%; PNC inhibitor: 42; 12-hLO inh: 3%; LMNA splice mod: -10%

How did O=C(Nc1ccc(F)c(Cl)c1)c1ccc2c(=O)n3c(nc2c1)CCCCC3 do in these assays?
ALDH1A1 block: 25µM*; PNC inhibitor: inconclusive; 12-hLO inh: -7%; LMNA splice mod: inconclusive

How did S=C(Nc1ccc2c(c1)Cc1ccccc1-2)Nc1ccc2c(c1)Cc1ccccc1-2 do in these assays?
ALDH1A1 block: 2%[13.5 µM]; HPGD inh: -6%; 12-hLO inh: -2%[11.4 µM]

How did O=C(NCCCN1CCOCC1)c1ccc(CNS(=O)(=O)c2ccc(Br)cc2)cc1 do in these assays?
ALDH1A1 block: 22µM*; HPGD inh: -10%; PNC inhibitor: -6; 12-hLO inh: -1%; LMNA splice mod: 6%

How did Cc1onc(-c2ccccc2Cl)c1C(=O)Nc1ccc(-c2cn3cccnc3n2)cc1 do in these assays?
ALDH1A1 block: inconclusive; HPGD inh: inconclusive; PNC inhibitor: -91*; 12-hLO inh: -1%; LMNA splice mod: -9%

What do the screens show for `Fc1cccc(Cl)c1Cn1nnc(-c2ccc3c(c2)OCO3)n1`?
ALDH1A1 block: inconclusive; HPGD inh: -24%; PNC inhibitor: -17; 12-hLO inh: -18%; LMNA splice mod: 9%

Results for NS(=O)(=O)c1ccc(CCN2C(=O)/C(=C\c3ccc(Cl)cc3)SC2=S)cc1 ?
ALDH1A1 block: inconclusive; HPGD inh: -2%; PNC inhibitor: -84*; 12-hLO inh: -3%; LMNA splice mod: inconclusive

Results for O=C(CSc1ccc2c(c1)OCCO2)NCC1CCCO1 (configuration not stated) ?
ALDH1A1 block: inconclusive; HPGD inh: 16µM*; PNC inhibitor: 27; 12-hLO inh: 0%; LMNA splice mod: 6%

What do the screens show for `N#CC1=C2SCN(c3ccccc3)CN2C(=O)CC1c1cccs1` (configuration not stated)?
ALDH1A1 block: 3.2µM*; HPGD inh: 7.1µM*; PNC inhibitor: -3; 12-hLO inh: inconclusive; LMNA splice mod: 5%

How did COc1cc(OC)cc(-c2n[nH]c(=S)n2-c2ccc3c(c2)OCCO3)c1 do in these assays?
ALDH1A1 block: -6%; LMNA splice mod: 13%[46 µM]

How did O=C(C1COc2ccccc2O1)N1CCCC1 (configuration not stated) do in these assays?
ALDH1A1 block: inconclusive; HPGD inh: 13µM*; PNC inhibitor: inconclusive; 12-hLO inh: 3%; LMNA splice mod: 24%

Results for O=C(CSc1nc2ccccc2c(=O)[nH]1)N1CCCCC1 ?
ALDH1A1 block: inconclusive; HPGD inh: 16µM*; PNC inhibitor: 41; 12-hLO inh: -4%; LMNA splice mod: -5%

How did COc1cc(C(=O)Nc2nnc(S(=O)(=O)N(C)c3ccccc3)s2)cc(OC)c1OC do in these assays?
LMNA splice mod: 14%[46 µM]

What do the screens show for `O=C(NC(=S)Nc1ccc(-c2ccc(CO)o2)cc1)c1cccs1`?
ALDH1A1 block: 20µM*

Results for O=C1CCCN1c1ccc(S(=O)(=O)N2CCCCC2)cc1[N+](=O)[O-] ?
ALDH1A1 block: -8%; LMNA splice mod: 14%[46 µM]

How did FC(F)(F)c1ccc(CN2C[C@@H]3C(c4ccc(C(F)(F)F)cc4)C4(c5ccccc5)CC3(C4)[C@H]2c2ccccc2)cc1 (some centres not stated) do in these assays?
ALDH1A1 block: -2%; HPGD inh: -5%; 12-hLO inh: -2%

How did CCOC(=O)c1ccccc1NC(=O)c1cncc(Br)c1 do in these assays?
ALDH1A1 block: -10%; HPGD inh: -25%; PNC inhibitor: -93*; 12-hLO inh: -2%; LMNA splice mod: -15%

Results for Cc1ccc(S(=O)(=O)c2c(C)cc(C)nc2Cl)c(C)c1 ?
ALDH1A1 block: 8%; HPGD inh: -22%; PNC inhibitor: -3; 12-hLO inh: -1%; LMNA splice mod: 0%

Results for CC(=O)N1CCc2cc(S(=O)(=O)N3CCOCC3)ccc21 ?
ALDH1A1 block: 8%; HPGD inh: -4%; PNC inhibitor: -19; 12-hLO inh: 0%; LMNA splice mod: -5%

Results for CC1(C)[C@@H](O)CC[C@]2(C)C3C(=O)C=C4C5C[C@@](C)(C(=O)O)CC[C@]5(C)CC[C@@]4(C)[C@]3(C)CC[C@@H]12 (some centres not stated) ?
ALDH1A1 block: 0%; HPGD inh: -1%; 12-hLO inh: 1%

How did COc1ccc(N2CC(O)=C(c3nc(C)cs3)C2=N)cc1 do in these assays?
ALDH1A1 block: 20µM*; HPGD inh: -12%; PNC inhibitor: 3; 12-hLO inh: -1%; LMNA splice mod: -5%

How did CC(C)(C)C(=O)Nc1cc(-c2cccc(Br)c2)nn1-c1ccccc1 do in these assays?
LMNA splice mod: -3%[46 µM]
